# About 3,700 (7%) of roughly 53,000 sequences were called active. This is one part of a sample in which actives are shown more often than they occur.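 The calls were made as follows: active = gene knockdowns whose robust z-score for IL-1 alpha signal is at least 2 or at most -2, so actives lie on both sides; inactive = the rest.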
# Test: Components of the Cytosolic LPS Sensing Pathway: Gene Identification via Genome-wide siRNA Screen;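 also: robust z of the log signal after scaling to non-targeting control siRNA wells of the plate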
# Settings: RAW264.7 macrophages, IL-1a HTRF, actives lie on both sides, screened at 100 nM (by protocol), cells primed 5 h with Pam3CSK4 first
# Procedure, shortened: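 Read-out: IL-1a HTRF on supernatant, divided by plate negative-control median ×100, log-transformed and converted to robust z-score. Cells were RAW264.7 given 100 nM siRNA, Pam3CSK4-primed 5 hours, then LipidA-transfected 24 hour.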
row,Sequence,z-score
1,GGCCUUAGAGAAAAUCUUUTT against Brd3,0.871 (inactive)
2,GGAUGUUUGGACCAAUCACTT against Iba57,-0.962 (inactive)
3,GCGCGUCAUCUUCUGACUUTT against Mmgt2,1.45 (inactive)
4,GGACUUCUCAUCCUAUUUATT against Iah1,-0.638 (inactive)
5,GCGGCCUGUGAGAGUUUAUTT against Pcyt1a,3.4 (active)
6,GGCCACCGUUCAAAAAAUUTT against Dctn5,-0.226 (inactive)
7,GGAAUCAGUGACCUUUUUCTT against Arf2,-2.05 (active)
8,GGGUUUGUGGGAUACAAUCTT against Smarce1,2.97 (active)
9,GGACCACGCAAAAGAAUAUTT against Mtss1,0.0212 (inactive)
10,GGCAAAACAAAGAAUGAAATT against Prss40,-0.38 (inactive)
11,GGAAAUGUACAUCAUCAAGTT against Cnga2,-1.24 (inactive)
12,GCAUGGAGAGAACCUGAAATT against Trim69,-0.801 (inactive)
13,CGGUGAUAGUGGAGUUUGUTT against Olfr266,0.542 (inactive)
14,GGAAAACCAUGAAGCCAUGTT against Dnase1l3,0.69 (inactive)
15,GGUUGCUAUUAUUAUUGGATT against Fnbp4,0.678 (inactive)
16,CGUGGAAAGAAAAUUAUCATT against Psmd11,-2.21 (active)
17,GGACACAGACCUUUGUUAATT against Lpar6,-0.0566 (inactive)
18,GCCUGAAUAUUGCUAUCACTT against Gpr107,2.35 (active)
19,GGAGGUGGAACAAAUAUUUTT against Emc6,0.361 (inactive)
20,GGGAUCCUCUUGACAUUCCTT against Epdr1,3.87 (active)
21,GCUCCGGAACAGAUAAAACTT against Kat14,-0.485 (inactive)
22,GGCUCUCUUUAGAACAGACTT against Rad17,0.479 (inactive)
23,GCUGGUGCAUUACUGAGGUTT against Olfr69,0.434 (inactive)

row,Sequence,z-score
1,GGAUCCUGAACGAAAAAGGTT against Med19,-0.0986 (inactive)
2,GGACCUGGUUCAGGUAUCATT against Col6a3,-2.17 (active)
3,GCGGGAUUGGUCAUUCCACTT against Mrpl45,2.97 (active)
4,GCAGUGAGACUUUUAAUAGTT against Snx17,0.284 (inactive)
5,GGAACUGACAGCUAUGAACTT against Atp6v1d,-0.845 (inactive)
6,GGACAGCACAAUUACCUUUTT against Nr3c1,-0.299 (inactive)
7,CCUCCAAGACUUAAAAGUATT against Csde1,0.776 (inactive)
8,GGAGGAGAUGAUAAAGAUUTT against Glyr1,-0.987 (inactive)
9,GGAAAAUGGAAUCUUCGGUTT against Pus10,-1.4 (inactive)
10,GGGAUGUGAAAUGCACCUUTT against Rftn1,-1.03 (inactive)
11,GGGAUCAAAGAUCAGUUAATT against Pih1d2,-0.98 (inactive)
12,GCUCCAAAAGUCAAGACCGTT against Safb2,-0.482 (inactive)
13,GGCAAAGACAAGAAGCUGUTT against Drap1,-0.445 (inactive)
14,GGAUGAUGAGCUGAACUUUTT against Mgrn1,-0.897 (inactive)
15,CGUGGACUUUAAGGAGCUGTT against Gdf7,-0.299 (inactive)
16,GGAUUUGUUCAAAUAACAGTT against Lsm14a,-0.664 (inactive)
17,GGUUAGGCACAAAUAAGUUTT against B230206H07Rik,1.08 (inactive)
18,GGCUCAUGAGAAGACACACTT against Zbtb17,0.204 (inactive)
19,GGAAAUGAAGAAAAGUGACTT against Stk32a,-0.0588 (inactive)
20,GGCUUGAAUAUUAAAGUGATT against Arhgef19,-0.505 (inactive)
21,GCAAAGACAAUCUUUAAGGTT against Pde4d,-0.747 (inactive)
22,GGACAAAAGACUUGAAUUUTT against Alox15,1.86 (inactive)
23,GGACUGAAUCUUUAAAGGUTT against Nkx1-2,0.199 (inactive)

row,Sequence,z-score
1,GGAUCUGAAGAUGAUGAACTT against Ces2e,0.0623 (inactive)
2,CCGGUUCACUGCUUGACCUTT against Wbp1,0.87 (inactive)
3,GCUCUACUGCUUCUUAGUCTT against Olfr965,-2.4 (active)
4,GGAAGUGAGAAGAUGGAUATT against Fam163b,0.93 (inactive)
5,GGCACGAGCUCUCAUCUUUTT against Slc27a4,-0.752 (inactive)
6,GGCAAUGGAAGUUGGAACATT against Ptch1,-2.15 (active)
7,GGAAAAAGCACCAUUGUGATT against Gnao1,-0.819 (inactive)
8,GGACUUUGUGAUCUUUCCATT against Pias2,-0.57 (inactive)
9,GGUGUUUUGUGAAUUGAAATT against Leprotl1,-1.05 (inactive)
10,CGCAGAACCCUGGUUUCUATT against Trappc11,-0.232 (inactive)
11,GGAAAGCACCCAAGAAAUGTT against Gspt1,-0.915 (inactive)
12,GGAGAUCCUCAUUUGUGUGTT against Ftmt,-1.99 (inactive)
13,GGUUGGUAGACUGUGCUUGTT against Hgsnat,-2.56 (active)
14,GGAAGUGGAAAAACUGGUGTT against Ddx1,-1.21 (inactive)
15,CCUAUGUCACUAAGGCACGTT against Nudt13,0.482 (inactive)
16,GCAAAUUCUCGGUGUCAAATT against Ezh2,-1.04 (inactive)
17,CGCAGGACAUUUGGUUUUGTT against Ssxb2,2.88 (active)
18,GGAAACACCUUUGAGGCUCTT against Kndc1,-1.88 (inactive)
19,UCACCCUGUUCGUAAUCAUTT against Olfr467,-0.17 (inactive)
20,GGACUCCUUCCACCACAAUTT against Aifm2,-0.2 (inactive)
21,GGUCCAAGCCUUUUCUAGATT against Glmp,0.305 (inactive)
22,GGAAGCAGAGCAGCUGUUUTT against Skiv2l,-0.567 (inactive)
23,GGAGUUUACUGAGUUUUAGTT against Prkaca,4.49 (active)

# — PubChem BioAssay AID1508600 (Functional Genomics Laboratory (NCATS/FGL), 2020)
